{"source": "PubChem BioAssay (NCATS)", "note": "Inconclusive results are not listed. Where a call stands in place of a potency, no number is given. Calls of active or inactive are those of the source. Calls come from the whole dose curve; as a rule, active = well fitted cell-killing curve with a large enough effect; inconclusive = small, poorly fitted or top-dose-only effect, or effect the other way; inactive = no such curve, though single readings can be large or run the other way. Potency is the fitted concentration of half-maximal effect.", "data": [{"experiment": "Quantitative High-Throughput drug screen in 47 multiple myeloma cell lines against the NCATS MIPE library collection: OCIMY1_PLB cell viability assay (AID 1918979); note: nearly all actives have a fitted effect of over 35% in size", "conditions": "OCI-MY1 myeloma viability, CellTiter-Glo ATP, 48 h; series mostly up to 45.8 µM", "description": "PI: Beverly A. Mock Ph.D.\nLaboratory of Cancer Biology and Genetics,\nCenter for Cancer Research, National Cancer Institute,\nNational Institute of Health, Bethesda, Maryland\nDrug resistance and disease progression are common in multiple myeloma (MM) patients, underscoring the need for new therapeutic combinations. […] We hypothesized that effective combinations would reduce MYC expression and enhance p16 activity. […] These preclinical data identify potentially useful drug combinations for evaluation in drug-resistant MM and reveal potential mechanisms of combined drug sensitivity.\nDescribed herein is the primary MIPE qHTS used to cherrypick compounds. Validated compounds were then further tested for potential synergistic activiy.\n[1] Peat TJ, Gaikwad SM, Dubois W, Gyabaah-Kessie N, Zhang S, Gorjifard S, Phyo Z, Andres M, Hughitt VK, Simpson RM, Miller MA, Girvin AT, Taylor A, Williams D, D'Antonio N, Zhang Y, Rajagopalan A, Flietner E, Wilson K, Zhang X, Shinn P, Klumpp-Thomas C, McKnight C, Itkin Z, Chen L, Kazandijian D, Zhang J, Michalowski AM, Simmons JK, Keats J, Thomas CJ, Mock BA. Drug combinations identified by high-throughput screening promote cell cycle transition and upregulate Smad pathways in myeloma. Cancer Lett. 2023 Aug 1;568:216284. doi: 10.1016/j.canlet.2023.216284. Epub 2023 Jun 24. PMID: 37356470; PMCID: PMC10408729.\nSEQUENCE No. (e.g., 1, 2, 3, etc.); […] (e.g., Cells, Incubation, Reagent, etc.); VALUE and DESCRIPTION.\n1; Cells; 5 uL; white, solid bottom 1536-well Greiner assay plate.\n2; Compounds; 23 nL; Kalypsis pin tool (Wako USA) equipped with a 1536-well pin head to transfer to the assay plates.\n3; Incubation; 48 hours; 37C incubation.\n4; Reagent;5uL; CellTiter Glo (Promega).\n5; Detector; 425V; Luminescence; Viewlux PerkinElmer.\nNOTES (numbers refer to Sequence numbers above)\n1. The cell-based screening methods employed in this study were like those previously published. Briefly, the corresponding myeloma cell lines were screened in 1,536-well plates with 500 cells, 5-uL per well for inhibition of cell viability (assessed by measuring ATP levels with CellTiterGlo).\n2. NCATS MIPE 4.0 library of approved and investigational drugs were added using the Kalypsis pin tool. Wells treated with DMSO only for 100% viability and media only for 0% viability were used as controls.\n3. The assay plates were covered and incubated for 48 hours in a 37C, 5% CO2 incubator with controlled humidity.\n4. After 48 hours, CellTilter-GloTM luminescent substrate mix (Promega) reagent was added to the assay plate and plates we incubated for 5 min at room temperature.\n5. Signal was measured as median relative luminescence units on a ViewLux (PerkinElmer) multiplate reader.\n[1] Heske CM, Davis MI, Baumgart JT, Wilson K, Gormally MV, Chen L, Zhang X, Ceribelli M, Duveau DY, Guha R, Ferrer M, Arnaldez FI, Ji J, Tran HL, Zhang Y, Mendoza A, Helman LJ, Thomas CJ. Matrix Screen Identifies Synergistic Combination of PARP Inhibitors and Nicotinamide Phosphoribosyltransferase (NAMPT) Inhibitors in Ewing Sarcoma. Clin Cancer Res. 2017 Dec 1;23(23):7301-7311. doi: 10.1158/1078-0432.CCR-17-1121. Epub 2017 Sep 12. PMID: 28899971; PMCID: PMC6636827.", "values": [{"compound": "O=C1CC[C@@]2(O)[C@H]3Cc4ccc(O)c5c4[C@@]2(CCN3CC2CC2)[C@H]1O5", "Potency": "inactive"}, {"compound": "N[C@@H](Cc1ccc(N(CCCl)CCCl)cc1)C(=O)O", "Potency": "16.6 µM (active)"}, {"compound": "CC1=C2C[C@@H]3[C@@H](CC=C4C[C@@H](O)CC[C@@]43C)[C@@H]2CC[C@]12O[C@H]1C[C@H](C)CN[C@H]1[C@H]2C", "Potency": "inactive"}, {"compound": "CN(C)CCc1ccc(O)cc1", "Potency": "inactive"}, {"compound": "C#CCN(C)[C@H](C)Cc1ccccc1", "Potency": "inactive"}, {"compound": "Cc1cccc(C)c1NC(=O)CN1CCCC1=O", "Potency": "inactive"}, {"compound": "COc1ccc(C(=O)c2c(C)n(CCN3CCOCC3)c3ccccc23)cc1", "Potency": "inactive"}, {"compound": "O=C(O)C(=O)c1cn(Cc2ccccc2)c2ccc(-c3ccc(OC(F)(F)F)cc3)cc12", "Potency": "inactive"}, {"compound": "C[C@@H]1[C@@H](CC(C[C@H]2O[C@@H]3O[C@]4(C)CC[C@@H]5[C@H](C)CC[C@@H]([C@H]2C)[C@@]35OO4)C[S+](=O)([O-])c2ccc(COC(=O)N(C)C)cc2)O[C@@H]2O[C@]3(C)CC[C@H]4[C@H](C)CC[C@@H]1[C@@]24OO3", "note": "(some centres undefined)", "Potency": "0.187 µM (active)"}, {"compound": "CN1CCN(C(=O)O[C@H]2c3nccnc3C(=O)N2c2ccc(Cl)cn2)CC1", "Potency": "inactive"}, {"compound": "CNC(=O)N1N=C(c2ccc(N)cc2)c2cc3c(cc2CC1C)OCO3", "note": "(centres undefined)", "Potency": "inactive"}, {"compound": "CCCC(C)(COC(N)=O)COC(=O)NC(C)C", "note": "(centres undefined)", "Potency": "inactive"}, {"compound": "COC1(CS(=O)c2ccccc2)CCN(CCc2c[nH]c3ccc(F)cc23)CC1", "note": "(centres undefined)", "Potency": "inactive"}, {"compound": "COc1ccc2c(c1OC)CN1CCc3cc4c(cc3C1C2)OCO4", "note": "(centres undefined)", "Potency": "inactive"}, {"compound": "CNC(=O)c1ccc(N2C(=S)N(c3ccc(C#N)c(C(F)(F)F)c3)C(=O)C23CCC3)cc1F", "Potency": "inactive"}, {"compound": "O=c1[nH]c2ccccc2n1CCCN1CCC(n2c(=O)[nH]c3cc(Cl)ccc32)CC1", "Potency": "inactive"}, {"compound": "C[C@@H]1O[C@@H](O[C@H]2C[C@@H](O)[C@]3(CO)[C@H]4[C@H](O)C[C@]5(C)[C@@H](C6=CC(=O)OC6)CC[C@]5(O)[C@@H]4CC[C@]3(O)C2)[C@H](O)[C@H](O)[C@H]1O", "Potency": "0.0209 µM (active)"}, {"compound": "Cn1cc(C2=C(c3cn(C4CCN(Cc5ccccn5)CC4)c4ccccc34)C(=O)NC2=O)c2ccccc21", "Potency": "inactive"}, {"compound": "COc1ccc(C(CN(C)C)C2(O)CCCCC2)cc1", "note": "(centres undefined)", "Potency": "inactive"}, {"compound": "Cc1cc(SCc2sc(-c3ccc(C(F)(F)F)c(F)c3)nc2C)ccc1OCC(=O)O", "Potency": "inactive"}, {"compound": "COC[C@@H](NC(C)=O)C(=O)NCc1ccccc1", "Potency": "inactive"}, {"compound": "CC(C)CC(N(C)C)C1(c2ccc(Cl)cc2)CCC1", "note": "(centres undefined)", "Potency": "inactive"}, {"compound": "Fc1ccc(C(OCCN2CCN(CCCc3ccccc3)CC2)c2ccc(F)cc2)cc1", "Potency": "26.4 µM (active)"}, {"compound": "CNCC(O)c1ccc(O)cc1", "note": "(centres undefined)", "Potency": "inactive"}]}]}
